Experiment: changes in parasitized red cell lysis, either direction – P. falciparum Indochina, OD700, 3 h, PSAC antagonist project, primary screen (AID 1156)
Details: P. falciparum-infected erythrocytes, osmotic lysis, higher = more signal, called active from +8 up or from −8 down

z-score, inactive:
COc1cc(CO)cc(I)c1O[C@H]1C=C(C(=O)NCCO)C[C@@H](N(CC2CCCCC2)C(=O)c2cc3ccccc3oc2=O)[C@@H]1O 1.18
C=C(CCCC)/C(=C/C[C@@H](OC(=O)c1ccncc1)c1cccc(OCCO)c1)c1cc(C(=O)OC)ccc1OC 2.48
C=CCC(OC(C)=O)[C@@H]1[C@@H](N(Cc2ccc(-c3ccccc3)cc2)C(=O)c2ccc(-c3ccccc3)cc2)c2cc(OCCCO)ccc2N1C(=O)Cc1ccc(OC)cc1 (some centres undefined) -0.501
CC(=O)NCCCC[C@@H]1NC(=O)[C@H]2C[C@@H](C(=O)NCCCCCCN(C)C)[C@@H](c3ccc(O)cc3)N2C1=O 1.92
Cc1ccc(S[C@]2(C(=O)NC(C)C)CC(=O)N(C3Cc4ccccc4C3)[C@@H]2c2ccc(CO)cc2)cc1 1.04
Cc1ccc(N2C(=O)c3ccccc3[C@](C)(C(=O)NCC(C)C)[C@@H]2c2ccc(CO)cc2)nc1 1.26
[N-]=[N+]=NCc1ccccc1C[C@]1(C(=O)N2CCCCC2)N=C(c2ccc(OCCCO)cc2)O[C@H]1c1ccccc1CN=[N+]=[N-] 2.16
C=C(CCCC)/C(=C/C[C@H](OC(=O)c1ccncc1)c1cccc(OCCO)c1)c1cc(C(=O)OC)ccc1OC 1.61
O=C(CS)NCCCCCCNC(=O)[C@@H]1C[C@@H]2C(=O)N[C@@H](Cc3ccccc3)C(=O)N2[C@@H]1c1ccc(O)cc1 4.5
C=C(CCCC)C(=O)CC[C@@H](OC(=O)c1cccnc1)c1cccc(OCCO)c1 1.28
COc1ccc([C@H]2C[C@H]3C(Br)=C[C@]2(OC)C(=O)[C@]32CO2)cc1 -0.29
C=C(C(=O)CC[C@H](OC(=O)c1ccccc1-c1ccccc1C(=O)O)c1ccc(CO)o1)C(C)C 1.19
COC(=O)c1ccc(C#CC(NP(=O)(c2ccccc2)c2ccccc2)c2ccccc2)cc1 (centres undefined) 1.04
CCOC(=O)C1=CC[C@@H](c2ccc(-c3ccc(OCc4ccccc4)cc3)c(OC)c2)N(S(=O)(=O)c2ccc(C)cc2)[C@H]1c1ccccc1 0.487
CC(c1ccccc1)C(O)C1C=CC2C(=O)N(C)C(=O)C2N1N(c1ccccc1)c1ccccc1 (centres undefined) 0.625
C=C[C@H](OC)[C@@H](OC(=O)Nc1ccc(SC)cc1)c1ccc(O)c(F)c1 1.83
C=C(CCCC)C(=O)CC[C@@H](OC(C)=O)c1ccccc1OCCO -0.566
CC(=O)NCCCC[C@@H]1NC(=O)[C@H]2C[C@@H](C(=O)NCCCCCCN(C)C)[C@@H](c3cccc(OCCO)c3)N2C1=O 1.25
CCCC=C(CCC)[C@@H](NS(=O)(=O)c1cccc(C(F)(F)F)c1)c1ccc(C(=O)OC)cc1 -0.723
O=C(NCc1ccccc1)[C@@]1(Cc2ccccc2)COC(c2ccc(OCCCO)cc2)=N1 3.61
[N-]=[N+]=NCc1ccccc1[C@H]1OC(c2ccc(OCCCO)cc2)=N[C@@]1(Cc1ccccc1N=[N+]=[N-])C(=O)NCc1ccccc1 1.96
NC(=O)NCC#Cc1ccc2c(c1)[C@]1(C(=O)N2)[C@H](C(=O)N2CCCCCCC2)[C@H]2C(=O)O[C@H](c3ccccc3)[C@H](c3ccccc3)N2[C@@H]1c1ccccc1OCCO 1.8
C#CCNC(/C=C/c1ccccc1)CO (centres undefined) 0.286
O=C1C2C=CC(C(O)C(c3ccccc3)c3ccccc3)N(Nc3ccc([N+](=O)[O-])cc3)C2C(=O)N1c1ccccc1 (centres undefined) -0.186
C=C(CCCC)/C(=C/C[C@@H](OC(=O)c1ccncc1)c1ccc(CO)o1)c1cnc2ccccc2c1 1.17
CCc1cccc(NC(=O)O[C@H]2[C@H](OC(=O)Nc3ccccc3)[C@@H](OC(=O)Nc3ccccc3)[C@@H](OC)O[C@@H]2CO)c1 -0.298
C=CC[C@]1(C(=O)N2CCCCC2)N=C(c2ccc(OCCCO)cc2)O[C@H]1c1ccccc1N=[N+]=[N-] 4.43
C#C[C@H](O[Si](C#Cc1ccccc1)(C(C)C)C(C)C)c1ccccc1 -1.54
CCOC(=O)C1=CC[C@@H](c2ccccc2)N(S(=O)(=O)c2ccc(C)cc2)[C@H]1C -0.392
O=C(N1CCCCC1)[C@@]1(CCS(=O)(=O)c2ccccc2)N=C(c2ccc(OCCCO)cc2)O[C@H]1c1ccccc1 2.17
CC(C)(C)OC(=O)CC[C@]1(C(=O)N2CCCCC2)N=C(c2ccc(OCCCO)cc2)O[C@H]1c1ccccc1 1.03
N#Cc1ccc(NN2C(C(O)CCc3ccccc3)C=CC3C(=O)N(c4ccccc4)C(=O)C32)cc1 (centres undefined) 0.712
Cc1ccc(S[C@]2(C(=O)NC3CC3)CC(=O)N(Cc3cc(C(F)(F)F)cc(C(F)(F)F)c3)[C@@H]2c2ccc(CO)cc2)cc1 1.08
Cc1ccc(S(=O)(=O)N2[C@@H](c3ccccc3)C(C(=O)O)=CC[C@H]2c2ccccc2)cc1 0.605

From PubChem BioAssay
